From PubChem BioAssay
An excerpt weighted towards active compounds, which were near 3.1% of everything screened.
TR SRC2 fluor cs: Texas Red fluorescence interference in TRb-SRC2 counter-screen | TRb/SRC2 Texas Red total fluorescence interference | AID 1479 | 280,000 tested, 0.29% active | Potency, µM (titrated, usually from 106 µM), for inactives: top-dose fluorescence change, negative = quenching; active means well fitted curve in either direction with a large enough effect; inconclusive means small, poorly fitted or top-dose-only effect
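Human TRb ligand-binding domain at 0.6 uM with 20 nM Texas Red SRC2 peptide in Tris buffer containing 1 uM T3 and 5% DMSO, incubated with compound 5 h at ambient temperature. Total fluorescence (555/632 nm) calculated as parallel + 2 × perpendicular.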
Tau FP inhib: inhibitors of human tau fibril formation; P10636; Potency, µM (titrated, usually from 57.7 µM), without a hit: at the top dose activity, negative = inhibition, most hits filed as inhibitors; 280,000 tested, 0.39% active; K18 P301L tau heparin fibrillization, Alexa594 FP, 6 h; further: nearly all actives have a fitted effect of over 55% in size
Target sequence (P10636 561-689 P618L limits assumed): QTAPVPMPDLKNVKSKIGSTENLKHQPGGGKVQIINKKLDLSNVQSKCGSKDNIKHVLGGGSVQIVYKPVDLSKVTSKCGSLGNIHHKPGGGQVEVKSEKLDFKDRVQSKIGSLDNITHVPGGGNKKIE
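Read-out: fluorescence polarization of Alexa 594-labeled tau (0.24 uM), 555 nm excitation, 632 nm emission. Mixtures held 15 uM unlabeled K18 P301L, compound and 20 uM heparin, pH 7 acetate buffer, incubated 6 hr at 37 C.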
Tau fluor counter: counter-screen for tau fibril formation inhibitors | tau K18 P301L Alexa594 fluorescence, heparin fibrillization | Potency, µM (highest dose often 57.7 µM), for the others: at the highest dose activity change, negative = decrease | 280,000 tested, 0.93% active; further: nearly all actives have a fitted effect of over 55% in size
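Human K18 P301L tau (15 uM unlabeled plus 0.24 uM Alexa 594-labeled, final) in 100 mM sodium acetate pH 7 was mixed with compound and 20 uM heparin and incubated 6 hr at 37 C.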
Tau fibril ThT: blocks human tau fibril formation measured by thioflavin T; 270,000 tested, 2.1% active; recombinant tau K18 P301L (four-repeat tau fragment), heparin-induced fibrillization, ThT fluorescence; Potency, µM (doses to about 57.4 µM), without a hit: at the top dose activity, negative = inhibition, hits mostly inhibitors; AID 1460; further: nearly all actives have a fitted effect of over 55% in size
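Recombinant human tau K18 fragment […] carrying P301L, 15 uM unlabeled plus 0.24 uM Alexa 594-labeled, was fibrillized with 20 uM heparin in 100 mM sodium acetate pH 7 for 6 hr at 37 C; 30 uM ThT fluorescence read after 1 hr.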
TRb SRC2 PPI: TRbeta-SRC2 interaction inhibition; P10828; TRbeta-SRC2 peptide binding, fluorescence polarization; receptor liganded with 1 µM T3; Potency, µM (series often up to 106 µM), for the others: at the top dose activity change, negative = inhibition, hits mostly inhibitors; 280,000 tested, 0.065% active; AID 1469;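 further: plate controls were bound peptide for no effect and peptide without receptor for full effect; nearly all actives have a fitted effect of over 50% in size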
Target sequence (P10828 whole entry, looked up): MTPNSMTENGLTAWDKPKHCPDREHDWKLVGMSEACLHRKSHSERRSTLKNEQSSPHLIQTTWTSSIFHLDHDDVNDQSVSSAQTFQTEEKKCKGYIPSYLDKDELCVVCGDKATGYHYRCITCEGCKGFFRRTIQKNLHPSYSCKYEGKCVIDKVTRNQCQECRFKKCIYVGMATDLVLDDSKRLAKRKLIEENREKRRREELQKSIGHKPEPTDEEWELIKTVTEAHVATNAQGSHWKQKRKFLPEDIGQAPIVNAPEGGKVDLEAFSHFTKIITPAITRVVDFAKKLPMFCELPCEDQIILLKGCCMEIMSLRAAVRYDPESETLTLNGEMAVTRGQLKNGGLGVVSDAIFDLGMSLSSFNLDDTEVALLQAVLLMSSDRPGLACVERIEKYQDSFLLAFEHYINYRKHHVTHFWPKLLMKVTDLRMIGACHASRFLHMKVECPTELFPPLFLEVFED
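Read-out is fluorescence polarization (555 nm excitation, 632 nm emission) of a Texas Red SRC2 coactivator peptide; loss of signal reflects blocked binding to human TRb ligand-binding domain in the presence of 1 uM T3.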
* hit, by the source's call; ? = inconclusive; · = no result given; [ ] = remark or other dose. Unless noted, the call rests on the fitted dose curve; in most records, active means well fitted curve in the direction sought with a large enough effect; inconclusive means small, poorly fitted or top-dose-only effect, or another doubt; inactive means no such curve, though single readings can be large; an effect the other way counts as inactive or inconclusive. Unless noted, on the % scale 0 is the no-effect control and ±100 the full control effect; potency means the concentration at half of the fitted maximal effect.

SMILES	TR SRC2 fluor cs	Tau FP inhib	Tau fluor counter	Tau fibril ThT	TRb SRC2 PPI
O=C(N/N=C/c1c(O)ccc2ccccc12)c1cccc(C(F)(F)F)c1	-6%	?	8.9µM*[quencher]	?	-5%
CC(C)(C)[C@H](O)[C@H](Cc1ccc(Cl)cc1)n1cncn1	0%[201 µM]	·	·	·	-2%[201 µM]
COC/C=C/C1=CC2=CC(=O)C(C)(OC(=O)c3cccs3)C(=O)C2=CO1 (configuration not stated)	-2%	-2%	-10%	-13%	8%
Cc1ccc(N2CSC3=C(C#N)C(c4cccs4)CC(=O)N3C2)cc1 (configuration not stated)	-2%	?	-20%	?	0%
O=C1NC(=O)C(c2ccccc2[N+](=O)[O-])=C1Nc1ccc(O)c(Cl)c1	-21%	?	?	7.9µM*	2%
O=[N+]([O-])c1cccc2c(N3CCCC3)ccnc12	-3%	-6%	-3%	?	-5%
CCCCCCCCCCCC(=O)OC	1%[201 µM]	·	·	·	-2%[201 µM]
O=c1ccc2[n+]([O-])c3ccc(O)cc3oc-2c1	1.6µM*[fluorescent]	32%	2µM*[fluorescent]	13µM*	?
CC(C)(C)c1ccc(O)c(C(C)(C)C)c1	-2%[201 µM]	·	·	·	-1%[201 µM]
O=C(CSc1c2c(nc3cc(Cl)ccc13)CCCC2)N1CCN(c2ccccc2F)CC1	2%	-9%	-26%	?	3%
CCc1cccc(NC(=O)C2CCCN2S(=O)(=O)c2ccc3nc(-c4ccccc4)[nH]c3c2)c1 (configuration not stated)	-3%	32µM*	14µM*[quencher]	16%	-2%
CN(C)c1nc(C=C(C#N)C#N)c(Cl)n1-c1ccc(F)cc1	-1%	?	-29%	14µM*	1%
CCc1ccccc1NC(=O)Nc1ccc2snnc2c1	-3%	?	?	0%	-1%
Nc1cnn([C@@H]2O[C@H](CO)[C@@H](O)[C@H]2O)c(=O)n1	-3%	·	·	·	5%
Oc1cccc(NC(=S)N=Nc2c(O)[nH]c3ccccc23)c1	?	4%	?	10µM*	20%
Cc1ccccc1OCc1ccc(-c2nc(C#N)c(N3CCN(C)CC3)o2)o1	8%	17%	-23%	-12%	1%
COc1ccccc1NC(=O)CN1CCN(CC(=O)Nc2ccc(Cl)c(C(F)(F)F)c2)CC1	-3%	-7%	-24%	-6%	-5%
Cc1nc(NC(=O)c2ccccc2)sc1-c1csc(NCc2ccccc2)n1	-6%	?	13µM*[quencher]	?	-4%
COc1ccc(C(=O)Nc2nnc(S(=O)(=O)N(C)c3ccc(Cl)cc3)s2)cc1OC	-23%	3%	-15%	?	0%
CCCC[C@@H]1C[C@H]1C(NC(=O)c1cccs1)c1ccc(Cl)cc1 (some centres not stated)	3%	-1%	-22%	?	2%
COc1cc2c(cc1OC)C(c1ccc(-c3cc(Cl)ccc3Cl)o1)=NCC2	-1%	5%	-5%	?	-2%
CNCc1ccccc1Sc1cc(O)ccc1O	-5%	32µM*	18µM*[quencher]	18µM*	-7%
CCOc1cc(/C=C/c2cc(C(F)(F)F)[nH]c(=O)n2)ccc1O	-3%	-8%	-15%	14µM*	-1%
CCc1ccc2nc(N(Cc3cccnc3)C(C)=O)sc2c1	-2%	0%	-16%	-12%	-6%
CNC(=S)Nc1ccc(-c2nc3ccc(C)cc3s2)cc1	-1%	?	?	15%	0%
SMILES	TR SRC2 fluor cs	Tau FP inhib	Tau fluor counter	Tau fibril ThT	TRb SRC2 PPI
COc1c(O)cc2c(c1O)[C@@H]1O[C@@H](CO)[C@@H](O)[C@@H](O)[C@@H]1OC2=O	-2%[53 µM]	·	·	·	4%[53 µM]
COc1ccc(C2=NNC(=Nc3cc(S(=O)(=O)N(C)C)ccc3C)SC2)c(OC)c1	-5%	-17%	-16%	?	-2%
N#Cc1cccc(N=c2ssnc2Cl)c1	-5%	?	-18%	11µM*	-7%
COC(=O)/C=C1\OC(c2ccccc2)=CC1=O	1%	-10%	-1%	25µM*	2%
COc1ccc(-c2cnc(C)o2)cc1S(=O)(=O)Nc1ccc(NC(C)=O)cc1	-1%	-3%	-10%	-1%	6%
CCOc1ccc(S(=O)(=O)Nc2cccc(-c3ccc(N4CCC(C)CC4)nn3)c2)cc1	-15%	-1%	-17%	8%	7%
Cc1nnc(SCC(=O)Nc2ccc(Br)cc2)[nH]c1=O	45µM*[quencher]	-2%	-4%	11%	-17%[53 µM]
Cc1[nH]c2ccccc2c1/C=N/Nc1nc(N2CCCCC2)nc(N2CCCCC2)n1	-3%	?	10µM*[quencher]	?	4%
O=C1OC(/C=C/c2ccccc2)=NC/1=C/C=C/c1ccccc1	-4%	-13%	-3%	16µM*	5%
COn1c2c(c3c4nonc4ccc31)CCCC2	-3%	?	?	14µM*	?
CCOc1ccc(CCNC(=O)C2CCN(c3ncnc4c3nc3n4CCCCC3)CC2)cc1	22µM*[quencher]	-1%	0%	-7%	-9%
CC1(C)CC(=O)C(N=Nc2ccc3ncsc3c2)=C(O)C1	2%	5%	-10%	?	-22%
COC(=O)C1=C(C(=O)OC)[C@@H]2Nc3ccccc3[C@@]23C[C@@H](C(=O)OC)N(S(=O)(=O)c2ccc(OC)cc2)C3=N1	-4%[11.2 µM]	2%[11.6 µM]	-19%[11.6 µM]	-13%[11.5 µM]	2%[11.2 µM]
CCOc1ccc(NC(=O)c2sc3ccccc3c2Cl)cc1	3%	6%	-6%	?	-2%
CO[C@@H]1COC(=O)[C@H]2CCCN2C(=O)C/C=C\[C@@H](C)[C@H](OC)COC(=O)[C@H]2CCCN2C(=O)C/C=C\[C@H]1C	0%[11.2 µM]	0%[11.6 µM]	-23%[11.6 µM]	?	-3%[11.2 µM]
Cc1ccn2c(Nc3ccccc3)c(-c3c[nH]c4ccccc34)nc2c1	?	?	11µM*[quencher]	?	0%
Nc1c(C(=O)NC2CC2)sc2nc3c(c(-c4ccco4)c12)CC/C3=C/c1ccco1	2%	?	?	8.9µM*	-2%
CCOc1c(Cl)cc(CNc2ccc(S(N)(=O)=O)cc2)cc1OC	0%	-1%	9%	6%	5%
Cc1cc2c(OCC(CNC(C)(C)C)OC(=O)c3ccccc3)cccc2[nH]1 (configuration not stated)	-1%	1%	-23%	?	-12%
Nc1cc2nc3ccccc3oc-2cc1=O	8%	11µM*	?	7.1µM*	-11%
COc1cccc(NC2=C(C#N)C(=O)NC(c3cccc(OC)c3O)S2)c1 (configuration not stated)	-3%	?	-24%	32µM*	-1%
CC1=NN(C(N)=S)C(=O)C1N=Nc1ccc(O)cc1 (configuration not stated)	-7%	-10%	-17%	13µM*	-5%
Cc1oc(-c2ccccc2)cc1C(=O)Nc1cccc(/C=C\C(=O)O)c1	0%	2%	-11%	-10%	-5%
Cc1cccc(N=C2NC(=O)/C(=C3/C(=O)N(C)c4ccccc43)S2)c1C	-1%	2%	?	10µM*	-11%
